From PubChem BioAssay come the findings set out here.

For assay [1], the system named is Aerobactin synthetase IucA (Klebsiella pneumoniae). Nature of the assay: IucA aerobactin synthetase inhibitors, biochemical, Tocris library, absorbance (AID 1345561; call rule not given here;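 also: 100% = enzyme without compound and 0% = no enzyme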). As to conditions: purified IucA enzyme assay, absorbance (OD) read-out; stronger effect = lower value;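 tested at 8 µM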.
Assay [2] in a line: sensitizers of A549 cells to miR-34 induction, primary screen, imaging, A549 dox-inducible miR-34, nuclei and caspase counts (AID 1347080;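 active = compounds whose cell count with miR-34 switched on is under 0.7 times the count with it off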). As to conditions: A549 miR-34 inducible, Hoechst nuclei count, 48 h.
Assay [3] can be described thus: viability rescue of complex I mutant cybrids, primary screen, cell-based, galactose medium, ATP luminescence (AID 1645843).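 Also: positive z means more ATP and so rescue of galactose-driven cybrid death.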 Conditions: complex I mutant cybrid cells, 72 h, stronger effect = higher value.
[4] abbreviates: stronger effect = lower value, cell number ratio, induced over uninduced.
[5] abbreviates: measured here: relative caspase fold change +Dox/-Dox.
Where [6] appears, read: measured here: total cells with miR-34 induction, stronger effect = lower value.
Setting [7] is: measured here: total cells without miR-34 induction.

Each structure is given as a SMILES string. Calls of active or inactive are those of the source.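 The calls were made as follows, unless noted: active = z-score of at least 1.8 in each of two replicates, scored against plate mean and spread of sample wells; inactive = the rest.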

On to `CN(C)CCC1(c2ccc(Cl)cc2)Cc2ccccc2C(=O)O1` (centres undefined), for which, in assay [1], the remaining activity is 122% (inactive). Besides, the fold change in assay [2] (setting [4]) is 0.975 (inactive); in assay [2] (setting [5]), 1.4. Moreover, the cell count in assay [2] (setting [6]) worked out at 7700; in assay [2] (setting [7]) it was 7900. For the same compound, the z-score in assay [3] is -0.195 (inactive).
As to `O=c1nc2ccccc2c2n1CC(CN1CCN(c3ccccc3)CC1)N2` (centres undefined), the remaining activity in assay [1] is 100% (inactive). Moreover, the fold change in assay [2] (setting [4]) was 0.869 (inactive); in assay [2] (setting [5]) it was 0.649. The results for the cell count in assay [2] (setting [6]) and in assay [2] (setting [7]) were 9300 and 10700, respectively. Also, in assay [3], the z-score is -0.605 (inactive).
As to `Cc1nnc(-c2ccc3occ(-c4ccc(S(C)=O)cc4)c3c2)o1` (centres undefined), the remaining activity in assay [1] was 113% (inactive). The fold change in assay [2] (setting [4]) is 0.855 (inactive); in assay [2] (setting [5]) it was 1.35. For the same compound, the cell count in assay [2] (setting [6]) stood at 4510; in assay [2] (setting [7]), 5270. Besides, the z-score in assay [3] is -0.44 (inactive).
In the case of `COc1ccc(NC(=O)c2cc(OCCCN(C)C)nn2Cc2ccccc2)cc1`, in assay [1], the remaining activity is 99.8% (inactive). For the same compound, the fold change was 0.937 (inactive) in assay [2] (setting [4]) and 1.3 in assay [2] (setting [5]). In addition, the values for the cell count in assay [2] (setting [6]) and in assay [2] (setting [7]) were 8250 and 8810, respectively. In addition, the z-score in assay [3] is -0.3 (inactive).
`Cc1ccccc1N=C(N)Nc1ccccc1C`: in assay [1], the remaining activity is 93.4% (inactive). In addition, the fold change is 0.944 (inactive) in assay [2] (setting [4]) and 0.72 in assay [2] (setting [5]). Moreover, the cell count came to 8710 in assay [2] (setting [6]) and 9220 in assay [2] (setting [7]). For the same compound, the z-score in assay [3] is -0.035 (inactive).
For the compound `CCCCC#Cc1nc(NC)c2ncn([C@@H]3O[C@H](CO)[C@@H](O)[C@H]3O)c2n1`, the remaining activity in assay [1] was 96.8% (inactive). Also, the fold change in assay [2] (setting [4]) is 0.906 (inactive); in assay [2] (setting [5]), 0.777. Also, the cell count in assay [2] (setting [6]) turned out to be 8810; in assay [2] (setting [7]) it was 9730. Besides, the z-score in assay [3] is -0.21 (inactive).
For the compound `O=C(N/N=C/c1ccccc1O)c1ccccc1O`, in assay [1], the remaining activity was 106% (inactive). In addition, the fold change in assay [2] (setting [4]) was 0.984 (inactive); in assay [2] (setting [5]), 1.5. The cell count is 4010 in assay [2] (setting [6]) and 4070 in assay [2] (setting [7]). Besides, the z-score in assay [3] was -0.59 (inactive).
`Oc1ccc(-c2nc3cc(O)cc(Br)c3o2)cc1`: the remaining activity in assay [1] was 98.9% (inactive). Besides, the values for the fold change in assay [2] (setting [4]) and in assay [2] (setting [5]) were 0.904 (inactive) and 1.67, respectively. For the same compound, the cell count amounted to 8500 in assay [2] (setting [6]) and 9400 in assay [2] (setting [7]). The z-score in assay [3] is 0.775 (inactive).
For the compound `CC(C)N1Cc2cc(S(C)(=O)=O)ccc2N(CCN2CC=C(c3c[nH]c4cc(F)ccc34)CC2)S1(=O)=O`, the remaining activity in assay [1] is 110% (inactive). Also, the values for the fold change in assay [2] (setting [4]) and in assay [2] (setting [5]) were 0.929 (inactive) and 1.15, respectively. Moreover, the figures for the cell count in assay [2] (setting [6]) and in assay [2] (setting [7]) were 6990 and 7530, respectively. Further, the z-score in assay [3] was 0.12 (inactive).
As for `Cc1ccc(/C=C2\CNC/C(=C\c3ccc(C)cc3)C2=O)cc1`, the remaining activity in assay [1] was 95.5% (inactive). The fold change in assay [2] (setting [4]) was 0.9 (inactive); in assay [2] (setting [5]), 0.964. Also, the cell count was 500 in assay [2] (setting [6]) and 556 in assay [2] (setting [7]). For the same compound, the z-score in assay [3] was -0.645 (inactive).
As to `Cn1ccc2cc(NC(=O)Nc3cccnc3)ccc21`, the remaining activity in assay [1] is 111% (inactive). Moreover, the fold change in assay [2] (setting [4]) was 0.984 (inactive); in assay [2] (setting [5]), 0.852. Further, the results for the cell count in assay [2] (setting [6]) and in assay [2] (setting [7]) were 8400 and 8540, respectively. Besides, the z-score in assay [3] was 0.405 (inactive).
`CN(N=O)C(=O)N[C@H]1C(O)O[C@H](CO)[C@@H](O)[C@@H]1O` (some centres undefined): the remaining activity in assay [1] was 111% (inactive). In addition, the fold change in assay [2] (setting [4]) was 0.958 (inactive); in assay [2] (setting [5]), 0.621. For the same compound, the results for the cell count in assay [2] (setting [6]) and in assay [2] (setting [7]) were 8770 and 9160, respectively. In addition, in assay [3], the z-score is -0.2 (inactive).
`NC(C(=O)O)c1ccc(C(=O)O)c(C(=O)O)c1` (centres undefined): the remaining activity in assay [1] was 109% (inactive). For the same compound, the fold change in assay [2] (setting [4]) was 0.922 (inactive); in assay [2] (setting [5]) it was 0.667. Also, the cell count in assay [2] (setting [6]) stood at 8080; in assay [2] (setting [7]) it was 8760. Further, the z-score in assay [3] is 0.13 (inactive).
On to `O=C(NCCN1CCCCC1)c1ccc(I)cc1`, for which the remaining activity in assay [1] was 103% (inactive). Moreover, the fold change in assay [2] (setting [4]) was 0.954 (inactive); in assay [2] (setting [5]), 0.747. Moreover, the cell count in assay [2] (setting [6]) is 9320; in assay [2] (setting [7]) it was 9760. In addition, the z-score in assay [3] was 0.155 (inactive).
`COc1cc(COc2cc(N)c(Cl)cc2C(=O)CCC2CCN(CCNS(C)(=O)=O)CC2)cc(OC)c1`: the remaining activity in assay [1] was 100% (inactive). Besides, the values for the fold change in assay [2] (setting [4]) and in assay [2] (setting [5]) were 0.842 (inactive) and 1.5, respectively. Besides, the cell count in assay [2] (setting [6]) was 3930; in assay [2] (setting [7]), 4660. The z-score in assay [3] is -0.81 (inactive).
For the compound `NC(Cn1ccc(=O)n(Cc2ccccc2C(=O)O)c1=O)C(=O)O` (centres undefined), in assay [1], the remaining activity is 98.2% (inactive). The fold change is 0.925 (inactive) in assay [2] (setting [4]) and 1.4 in assay [2] (setting [5]). The results for the cell count in assay [2] (setting [6]) and in assay [2] (setting [7]) were 8950 and 9680, respectively. In addition, in assay [3], the z-score was 0.13 (inactive).
`COC(=O)c1ccccc1NC(=O)c1ccc(F)cc1`: in assay [1], the remaining activity was 99.3% (inactive). In addition, the results for the fold change in assay [2] (setting [4]) and in assay [2] (setting [5]) were 0.965 (inactive) and 0.872, respectively. Also, the figures for the cell count in assay [2] (setting [6]) and in assay [2] (setting [7]) were 7260 and 7520, respectively. Moreover, in assay [3], the z-score is 0.635 (inactive).
With `CC(=Nc1ccccc1N)c1c(C)cc(=O)n(O)c1O`, the remaining activity in assay [1] was 117% (inactive). Moreover, the fold change in assay [2] (setting [4]) is 1.16 (inactive); in assay [2] (setting [5]), 0.955. In addition, the values for the cell count in assay [2] (setting [6]) and in assay [2] (setting [7]) were 3450 and 2970, respectively. Also, the z-score in assay [3] is -0.105 (inactive).
`O=C(O)Cc1cc2ccccc2nc1C(=O)O`: the remaining activity in assay [1] was 129% (inactive). Moreover, the fold change in assay [2] (setting [4]) is 0.938 (inactive); in assay [2] (setting [5]), 1.06. The cell count is 8250 in assay [2] (setting [6]) and 8790 in assay [2] (setting [7]). Further, in assay [3], the z-score was 0.145 (inactive).
